{
  "source": "PubChem BioAssay AID1531",
  "about": "(NMMLSC, 2009)",
  "note": "In all, about 290,000 compounds went through this assay and about 3,300 (1.1%) were called active. For the sample, actives were picked, then their nearest neighbours and some compounds at random. A number with no mark means an inactive call. Cut-off read from the data, not from the text of the source: active = binding response below about 67% or above about 130%; inconclusive = no clear call, values can overlap the other calls; inactive = in between.",
  "data": [
    {"target": "Mitogen-activated protein kinase kinase kinase 2 (Homo sapiens) (UniProt Q9Y2U5)", "test": "wildtype MEKK2 PB1-MEK5 interaction, increase or decrease – biochemical, multiplex bead flow cytometry, Alexa488-MEK5, primary screen (AID 1531)", "details": "Alexa488-MEK5 binding to MEKK2 WT, at 10 µM, actives lie on both sides", "values": [
      {"smiles": "CS(=O)(=O)Nc1cccc(C2=NN(C(=O)c3cccc(F)c3)C(c3cccs3)C2)c1", "note": "(configuration not stated)", "binding response (% of control)": "102%"},
      {"smiles": "COc1cc(-c2nnc(Cn3cc(C(F)(F)F)ccc3=O)o2)cc(OC)c1OC", "binding response (% of control)": "3% [inhibitor] (active)"},
      {"smiles": "CN1CCN(/N=C/c2ccc(C#N)cc2)CC1", "binding response (% of control)": "166% (active)"},
      {"smiles": "CCOc1ccc(N/C=C/C(=O)c2ccccc2)cc1", "binding response (% of control)": "109%"},
      {"smiles": "CCn1c(-c2cc(OC)ccc2OC)csc1=Nc1c(C)n(C)n(-c2ccccc2)c1=O", "binding response (% of control)": "107%"},
      {"smiles": "COCCCNC(=S)N1CCN(c2nc(-c3cccc(OC)c3)cs2)CC1", "binding response (% of control)": "95%"},
      {"smiles": "O=C(Nc1c2c(nn1-c1cccc(Cl)c1)CS(=O)(=O)C2)c1cccs1", "binding response (% of control)": "81%"},
      {"smiles": "CCOc1ccc(C)cc1S(=O)(=O)NC1CCCCCC1", "binding response (% of control)": "106%"},
      {"smiles": "CCN1C(=S)N[C@@H](CCc2ccccc2)[C@H](C(=O)OC)[C@H]1C", "binding response (% of control)": "98%"},
      {"smiles": "OCCNc1nc(Nc2ccc(Cl)c(Cl)c2)nc2ccccc12", "binding response (% of control)": "150% (active)"},
      {"smiles": "O=C(Nc1cccc(-c2cscn2)c1)C1CCN(Cc2ccsc2)CC1", "binding response (% of control)": "112%"},
      {"smiles": "COc1ccc2[nH]c3nc(SCC(=O)NC4CC4)nnc3c2c1", "binding response (% of control)": "104%"},
      {"smiles": "CCOc1ccc2nc(N(CCN(C)C)C(=O)c3ccc4ccccc4c3)sc2c1", "binding response (% of control)": "129%"},
      {"smiles": "COc1ccc(N2CCN(C3CCCCC3NS(=O)(=O)c3ccccc3)CC2)cc1", "note": "(configuration not stated)", "binding response (% of control)": "105%"},
      {"smiles": "CN1CCN(c2ccccc2NC(=O)COc2ccc(C3CCCCC3)cc2)CC1", "binding response (% of control)": "145% (active)"},
      {"smiles": "C/C(=N\\NC(=O)C1(C)CC1(Br)Br)c1ccc(C)cc1C", "note": "(configuration not stated)", "binding response (% of control)": "98%"},
      {"smiles": "Fc1ccccc1/C=N/Nc1cc(N2CCCCC2)ncn1", "binding response (% of control)": "108%"},
      {"smiles": "COC(=O)c1ccccc1NC(=O)C1CCN(C(=O)N2CCOc3ccccc32)CC1", "binding response (% of control)": "103%"},
      {"smiles": "CC(NS(=O)(=O)c1ccc(Cl)cc1)C(=O)Nc1ccc2c(c1)OCCO2", "note": "(configuration not stated)", "binding response (% of control)": "97%"},
      {"smiles": "CCOc1nnc(C)c2c(C)n(-c3cccc(Cl)c3)nc12", "binding response (% of control)": "72% [inhibitor] (active)"},
      {"smiles": "CC1(C)Cc2c(sc(NC(=O)C(=O)N3CCOCC3)c2C#N)CO1", "binding response (% of control)": "95%"},
      {"smiles": "CCOC(=O)/C(C#N)=C/c1ccc(OCC(=O)Nc2ccccc2)c(OC)c1", "binding response (% of control)": "37% [inhibitor] (active)"},
      {"smiles": "c1csc(-c2nc(-c3ccncc3)no2)c1", "binding response (% of control)": "94%"},
      {"smiles": "COc1ccc(N2CCN(C(=O)[C@@H](NC(=O)c3cc(OC)cc(OC)c3)C(C)C)CC2)cc1", "binding response (% of control)": "108%"},
      {"smiles": "CCOC(=O)C1CCN(C(=O)COc2cccc3ccccc23)CC1", "binding response (% of control)": "97%"},
      {"smiles": "CC(=O)Oc1ccc(-c2nc3c(C)cccc3c(=O)o2)cc1", "binding response (% of control)": "106%"},
      {"smiles": "CCOC(=O)C[C@H]1c2ccc(C(F)(F)F)cc2S(=O)(=O)N1c1ccccc1", "binding response (% of control)": "98%"}
    ]}
  ]
}
